{
  "source": "the supplement of paper PMC7366291",
  "note": "Counter-ions that a name gives are not always drawn. ± gives the standard deviation or the standard deviation of the averaged measurements.",
  "data": [
    {"tested_on": "Danio rerio Tg(wt1b:EGFP) embryo, pronephros", "assay": "glomerular separation, fold change vs DMSO control; higher = glomeruli further apart (abnormal)", "details": "25 µM; exposure: 24-48 hpf", "outline": "(§1)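 Dechorionated Tg(wt1b:EGFP) zebrafish embryos were incubated at 28.5°C from 24 to 48 hpf with 25 μM compound in HEPES-buffered E3 containing 0.5% DMSO and 0.003% PTU. Distances and angles between 16 manually set points on maximum projections of dorsal pronephros images were measured in Fiji, with values over 2 SD from the feature mean excluded. Each feature is a fold change relative to the mean of same-day DMSO-treated embryos.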", "values": [
      {"smiles": "O=C1NCN(c2ccccc2)C12CCN(CCCC(c1ccc(F)cc1)c1ccc(F)cc1)CC2", "note": "[Fluspirilen]", "glomerular separation": "2.89 ± 1.3"},
      {"smiles": "CN(C)[C@@H]1C(O)=C(C(N)=O)C(=O)[C@@]2(O)C(O)=C3C(=O)c4c(O)ccc(Cl)c4[C@@H](O)[C@H]3C[C@@H]12", "note": "[Demeclocycline hydrochloride]", "glomerular separation": "0.928 ± 0.36"},
      {"smiles": "Clc1ccc(COC(Cn2ccnc2)c2ccc(Cl)cc2Cl)cc1", "note": "(configuration not stated) [Econazole nitrate]", "glomerular separation": "2.58 ± 1.3"},
      {"smiles": "O=C(O)CCC(=O)c1ccc(-c2ccccc2)cc1", "note": "[Fenbufen]", "glomerular separation": "6.73 ± 2.4"},
      {"smiles": "C=C[C@H]1CN2CC[C@H]1C[C@@H]2[C@@H](O)c1ccnc2ccc(OC)cc12", "note": "[Quinidine hydrochloride monohydrate]", "glomerular separation": "0.962 ± 0.19"},
      {"smiles": "CN1CCN(C(c2ccccc2)c2ccccc2)CC1", "note": "[Cyclizine hydrochloride]", "glomerular separation": "0.835 ± 0.14"},
      {"smiles": "CC1(C)S[C@@H]2[C@H](NC(=O)[C@H](NC(=O)N3CCNC3=O)c3ccccc3)C(=O)N2[C@H]1C(=O)O", "note": "[Azlocillin sodium salt]", "glomerular separation": "0.819 ± 0.3"}
    ]},
    {"tested_on": "Danio rerio Tg(wt1b:EGFP) embryo, pronephros", "assay": "glomerular width (mean of left and right), fold change vs DMSO control; higher = wider glomerulus", "details": "25 µM; exposure: 24-48 hpf", "outline": "as §1", "values": [
      {"smiles": "CC[C@H](C)C(=O)O[C@H]1C[C@H](O)C=C2C=C[C@H](C)[C@H](CC[C@@H](O)C[C@@H](O)CC(=O)O)[C@H]21", "note": "[Pravastatin]", "glomerular width": "0.865 ± 0.051"},
      {"smiles": "N=C(N)NC(=O)Cc1c(Cl)cccc1Cl", "note": "[Guanfacine hydrochloride]", "glomerular width": "1.08 ± 0.1"},
      {"smiles": "CC(=O)OCC(=O)[C@@]12OC(C)(C)O[C@@H]1C[C@H]1[C@@H]3C[C@H](F)C4=CC(=O)C=C[C@]4(C)[C@@]3(F)[C@@H](O)C[C@@]12C", "note": "[Fluocinonide]", "glomerular width": "1.4 ± 0.044"},
      {"smiles": "O=C1c2cccc3c2[C@H](CCC3)CN1[C@@H]1CN2CCC1CC2", "note": "[Palonosetron hydrochloride]", "glomerular width": "0.975 ± 0.023"},
      {"smiles": "Nc1ccc(O)c(C(=O)O)c1", "note": "[Mesalamine]", "glomerular width": "0.956 ± 0.032"},
      {"smiles": "COCC(=O)Nc1c(I)c(C(=O)NCC(O)CO)c(I)c(C(=O)N(C)CC(O)CO)c1I", "note": "(configuration not stated) [Iopromide]", "glomerular width": "1.02 ± 0.041"},
      {"smiles": "CCN(CC)CC(=O)Nc1c(C)cccc1C", "note": "[Lidocaine hydrochloride]", "glomerular width": "1.04 ± 0.015"},
      {"smiles": "Nc1ccn([C@H]2CC[C@@H](CO)O2)c(=O)n1", "note": "[Zalcitabine]", "glomerular width": "0.966 ± 0.061"},
      {"smiles": "CCC[C@H](N[C@@H](C)C(=O)N1[C@H](C(=O)O)C[C@@H]2CCCC[C@@H]21)C(=O)OCC", "note": "[Perindopril]", "glomerular width": "1.09 ± 0.028"},
      {"smiles": "COc1ccc(NS(=O)(=O)c2ccc(N)cc2)nn1", "note": "[Sulfamethoxypyridazine]", "glomerular width": "1.03 ± 0.1"},
      {"smiles": "CCOc1ccc(Cc2nccc3cc(OCC)c(OCC)cc23)cc1OCC", "note": "[Ethaverine hydrochloride]", "glomerular width": "1.1 ± 0.081"},
      {"smiles": "CC1Cc2ccccc2N1NC(=O)c1ccc(Cl)c(S(N)(=O)=O)c1", "note": "(configuration not stated) [Indapamide]", "glomerular width": "0.904 ± 0.058"},
      {"smiles": "CC(=O)Oc1ccc(C(c2ccc(OC(C)=O)cc2)c2ccccn2)cc1", "note": "[Bisacodyl]", "glomerular width": "0.957 ± 0.038"},
      {"smiles": "CC1(C)[C@@H](OC(=O)CCC(=O)O)CC[C@]2(C)[C@H]3C(=O)C=C4[C@@H]5C[C@@](C)(C(=O)O)CC[C@]5(C)CC[C@@]4(C)[C@]3(C)CC[C@@H]12", "note": "[Carbenoxolone disodium salt]", "glomerular width": "1.04 ± 0.031"},
      {"smiles": "O=c1n(CCCN2CCN(c3cccc(Cl)c3)CC2)nc2ccccn12", "note": "[Trazodone hydrochloride]", "glomerular width": "0.97 ± 0.015"},
      {"smiles": "O=C(O)c1cc(=O)c2c(OCC(O)COc3cccc4oc(C(=O)O)cc(=O)c34)cccc2o1", "note": "[Cromolyn disodium salt]", "glomerular width": "1.08 ± 0.011"},
      {"smiles": "CCCCc1ccc2[nH]c(NC(=O)OC)nc2c1", "note": "[Parbendazole]", "glomerular width": "0.5042 ± 0.0026"},
      {"smiles": "CC(=O)Oc1cccc2c1C(=O)c1c(OC(C)=O)cc(C(=O)O)cc1C2=O", "note": "[Diacerein]", "glomerular width": "1.1 ± 0.046"},
      {"smiles": "COC(=O)[C@@H]1[C@H]2C[C@H]3c4[nH]c5ccccc5c4CCN3C[C@@H]2CC[C@@H]1O", "note": "[Yohimbine hydrochloride]", "glomerular width": "1.08 ± 0.069"},
      {"smiles": "CC(C)(C)NC[C@H](O)c1ccc(O)c(CO)c1", "note": "[Levalbuterol hydrochloride]", "glomerular width": "1.07 ± 0.031"},
      {"smiles": "O=C(N[C@H](CO)[C@H](O)c1ccc([N+](=O)[O-])cc1)C(Cl)Cl", "note": "[Chloramphenicol]", "glomerular width": "0.954 ± 0.035"},
      {"smiles": "CC[C@@H]1C(=O)OC[C@@H]1Cc1cncn1C", "note": "[Pilocarpine nitrate]", "glomerular width": "1.04 ± 0.051"},
      {"smiles": "O=C(O)Cc1ccc(-c2ccccc2)cc1", "note": "[Felbinac]", "glomerular width": "0.627 ± 0.0096"},
      {"smiles": "CCCCC1(COC(=O)CCC(=O)O)C(=O)N(c2ccccc2)N(c2ccccc2)C1=O", "note": "[Suxibuzone]", "glomerular width": "0.92 ± 0.016"},
      {"smiles": "CC(C)NC[C@H](O)COc1cccc2ccccc12", "note": "[(S)-propranolol hydrochloride]", "glomerular width": "1.03 ± 0.017"},
      {"smiles": "CCOc1ccccc1OC(c1ccccc1)C1CNCCO1", "note": "(configuration not stated) [Reboxetine mesylate]", "glomerular width": "1 ± 0.077"},
      {"smiles": "CCC1(C)CC(=O)NC1=O", "note": "(configuration not stated) [Ethosuximide]", "glomerular width": "1.07 ± 0.029"},
      {"smiles": "CO[C@@H]1[C@@H](OC(N)=O)[C@@H](O)[C@H](Oc2ccc3c(O)c(NC(=O)c4ccc(O)c(CC=C(C)C)c4)c(=O)oc3c2C)OC1(C)C", "note": "[Novobiocin sodium salt]", "glomerular width": "1.06 ± 0.038"},
      {"smiles": "C[C@@]1(O)CCOC(=O)C1", "note": "[Mevalonic-D, L acid lactone]", "glomerular width": "1.09 ± 0.03"},
      {"smiles": "C(=C\\c1ccccc1)/CN1CCN(C(c2ccccc2)c2ccccc2)CC1", "note": "[Cinnarizine]", "glomerular width": "1.03 ± 0.024"},
      {"smiles": "C#C[C@]1(O)CC[C@H]2[C@@H]3[C@H](C)CC4=C(CCC(=O)C4)[C@H]3CC[C@@]21C", "note": "[Tibolone]", "glomerular width": "0.908 ± 0.019"},
      {"smiles": "COc1c2occc2c(OC)c2c(=O)cc(C)oc12", "note": "[Khellin]", "glomerular width": "1 ± 0.033"},
      {"smiles": "CCN(CC)Cc1cc(Nc2ccnc3cc(Cl)ccc23)ccc1O", "note": "[Amodiaquin dihydrochloride dihydrate]", "glomerular width": "0.999 ± 0.012"},
      {"smiles": "O=C1NCN(c2ccccc2)C12CCN(CCCC(c1ccc(F)cc1)c1ccc(F)cc1)CC2", "note": "[Fluspirilen]", "glomerular width": "0.687 ± 0.11"},
      {"smiles": "CN(C)[C@@H]1C(O)=C(C(N)=O)C(=O)[C@@]2(O)C(O)=C3C(=O)c4c(O)ccc(Cl)c4[C@@H](O)[C@H]3C[C@@H]12", "note": "[Demeclocycline hydrochloride]", "glomerular width": "0.999 ± 0.045"},
      {"smiles": "Clc1ccc(COC(Cn2ccnc2)c2ccc(Cl)cc2Cl)cc1", "note": "(configuration not stated) [Econazole nitrate]", "glomerular width": "0.9791 ± 0.0056"},
      {"smiles": "O=C(O)CCC(=O)c1ccc(-c2ccccc2)cc1", "note": "[Fenbufen]", "glomerular width": "0.729 ± 0.11"},
      {"smiles": "C=C[C@H]1CN2CC[C@H]1C[C@@H]2[C@@H](O)c1ccnc2ccc(OC)cc12", "note": "[Quinidine hydrochloride monohydrate]", "glomerular width": "1.13 ± 0.084"},
      {"smiles": "CN1CCN(C(c2ccccc2)c2ccccc2)CC1", "note": "[Cyclizine hydrochloride]", "glomerular width": "0.9853 ± 0.0046"},
      {"smiles": "CC1(C)S[C@@H]2[C@H](NC(=O)[C@H](NC(=O)N3CCNC3=O)c3ccccc3)C(=O)N2[C@H]1C(=O)O", "note": "[Azlocillin sodium salt]", "glomerular width": "1.01 ± 0.023"}
    ]}
  ]
}
